Shown are actives, neighbours in structure and some others; about 3% of the full set was active somewhere.
LMP1 NFkB inh: EBV LMP1-driven NF-kappaB luciferase reporter inhibitors, primary screen, cell-based, luminescence, single point. LMP1-induced NF-kappaB luciferase reporter cells. inhibition, % at 12.5 µM. 350,000 compounds, 0.69% hits; in the data active = inhibition above about 41%;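 also: 0% = neutral control wells and 100% = reference inhibitor control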
MITF TRPM1 HTS: activators of MITF-driven TRPM1 promoter reporter, primary screen, cell-based, SK-MEL-5, luciferase, single point; SK-MEL-5 TRPM1-promoter luciferase, 24 h; % of positive control, neutral wells = 0; activation, % at 12.5 µM; 300,000 compounds, 0.75% hits; AID 588334, 2011;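 active = mean activation of at least 80% with every replicate also reaching 80%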;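 also: 0% = neutral control wells and 100% = parthenolide positive control wells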
TROY signal inh: inhibitors of TROY-driven NF-kB signaling, primary screen, Q293 LMP1-TROYcd cells, NF-kB luciferase, uHTS | Q293 LMP1-TROYcd NF-kB luciferase reporter, 4 h | inhibition, % at 10 µM | 360,000 compounds, 0.98% hits | AID 1347056, 2019;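 active = compounds whose plate-normalised and pattern-corrected inhibition of the luciferase reporter signal at the single screening dose is 50% or more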
TWEAK-Fn14 inh: inhibitors of TWEAK-Fn14 signaling, primary screen, luciferase reporter cells, uHTS. TWEAK-stimulated Fn14 reporter cells, luciferase luminescence, 8 h. inhibition, % at 10 µM. 360,000 compounds, 2% hits. AID 1159606, 2016; in the data active = inhibition above about 50%
MITF TRPM1 inh: inhibitors of MITF-dependent TRPM1 promoter reporter, primary screen, cell-based, SK-MEL-5, single point, luciferase; SK-MEL-5 TRPM1 promoter luciferase, 24 h; inhibition, % at 12.5 µM; 330,000 compounds, 0.83% hits;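 active = mean inhibition across replicates of 60% or more, whatever share of single replicates reaches that level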
LGR2 antag: inhibitors of bursicon-induced LGR2 CRE-luciferase signal, primary screen, cell-based, HEK293, CRE-luciferase reporter, bursicon stimulation | bursicon-stimulated, 4 h | 380,000 compounds, 0.35% hits | inhibition, % at 9.99 µM;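 active = drop in luminescence signal, shown as inhibition above about 50% in the replicate tests, limit read from the data, passing the limit was not always enough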;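 also: agonist challenge used bursicon conditioned medium at about half maximal strength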
Active calls of the source: *; ? = inconclusive; / = not tested or not shown.

SMILES	LMP1 NFkB inh	MITF TRPM1 HTS	TROY signal inh	TWEAK-Fn14 inh	MITF TRPM1 inh	LGR2 antag
Cn1nnnc1Sc1ncnc2scc(-c3cc4ccccc4o3)c12	62*	-99	76*	103*	100*	106*
CC1CCCC(NC(=O)COC(=O)CN2C(=O)C3CCCCC3C2=O)C1C (stereo not given)	-12	-19	11	50*	21	-16
Cc1[nH]c2ccccc2c1C1=NNC(=Nc2ccc(F)cc2)SC1	-28	-21	25	55*	21	-1
COc1cccc(NC(=O)Nc2ccc(Br)cn2)c1	-2	106*	-38	-29	-104	-47
CCNC(=S)N/N=C/c1cn(Cc2ccc(F)cc2)c2ccccc12	-3	17	12	-1	-13	/
CC(C)CC#Cc1ccc2c(c1)O[C@H](CN(C)C(=O)CC1CC1)[C@H](C)CN([C@H](C)CO)S2(=O)=O	/	/	/	/	/	0
Cc1cc(N=Cc2c(O)n(-c3ccc(C)c(C)c3)c(=O)c3ccccc23)no1	/	/	/	/	/	7
Cc1ccc(CN(C)C[C@@H]2OCc3cn(nn3)CCCC(=O)N([C@H](C)CO)C[C@@H]2C)cc1	/	/	/	/	/	-7
Cc1ccc2nc(NC(=S)NC(=O)c3cccs3)sc2c1	-32	21	54*	43	-27	/
c1ccc(-c2nc(-c3ccccn3)no2)cc1	41*	-53	73*	94*	53	87*
N=c1n(CCN2CCCC2)c2ccccc2n1CC(O)c1ccc(Cl)c(Cl)c1 (stereo not given)	34	-98	8	-36	99*	47
FC(F)(F)c1nnc2c(Sc3ccccc3)nc3ccc(Cl)cc3n12	-70	-82	-6	53*	82*	/
C(=NOCc1ccccc1)c1ccncc1	-14	57	-43	-25	-63	-44
CCc1ccc(NC(=O)c2ccc3c(=O)n4c(nc3c2)CCCCC4)cc1	8	25	14	-1	-23	-4
CCNC(=O)C[C@@H]1CC[C@H]2[C@@H](COc3ccc(NC(=O)C4CCCCC4)cc3C(=O)N2C)O1	/	/	/	/	/	1
CC1=NN(c2ccc(C)c(C)c2)C(=O)/C1=C\C=C\c1ccc([N+](=O)[O-])o1	23	-83	33	86*	84*	/
CO[C@@H]1CN(C)C(=O)c2cc(NS(=O)(=O)c3ccc(C)cc3)ccc2OC[C@H](C)N(C)C[C@H]1C	/	/	/	/	/	-6
COc1cccc(/C=C/C(=O)Nc2ccc3c(c2)OCCO3)c1OC	0	8	8	-25	-6	61*
O=C(C=P(c1ccccc1)(c1ccccc1)c1ccccc1)c1ccccc1-c1ccccc1C(=O)C=P(c1ccccc1)(c1ccccc1)c1ccccc1	38	-83	31	47	82*	25
CC(C)c1nc(=S)n(-c2ccccc2)[nH]1	-38	3	68*	22	-2	/
Cc1cc(N2CCC(C)CC2)n2ncc(-c3ccccc3)c2n1	-1	12	84*	83*	-8	?
Cc1noc(C)c1S(=O)(=O)Nc1ccc2c(c1)C(=O)N([C@@H](C)CO)C[C@H](C)[C@@H](CN(C)C(=O)Nc1ccc(F)cc1)O2	/	/	/	/	/	8
CC(=O)c1cccc(NC(=S)NC(=O)c2ccccc2C)c1	1	14	-31	-1	-16	-23
C[C@H](NC(=O)N(C)C[C@H]1OCc2ccccc2-c2c(n(C)c3ccccc23)C(=O)N([C@H](C)CO)C[C@@H]1C)c1ccccc1	/	/	/	/	/	6
CCc1ccc(-c2nc(CS(=O)CC(=O)NCc3ccccc3)c(C)o2)cc1 (stereo not given)	16	-27	21	57*	32	2
